LMNA splice mod = modulators of lamin A splicing | HeLa LMNA splicing GFP/RFP minigene ratio, 48 h | Potency, µM (titrated, usually from 46.1 µM), for the others: top-dose ratio change, negative = inhibition, hits mostly inhibitors | 0.01% of 200,000 active; active = well fitted inhibition curve with a large enough effect in the signal ratio, with a control signal flat, not every such curve was filed as active; inconclusive = small, poorly fitted or top-dose-only effect, or effect the other way, or a change in a side signal; the % refers to the signal ratio; note: potency is the fitted concentration of half-maximal effect
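S3 HeLa stable clones carrying a lamin A-EGFP splicing minigene plus DsRed2 were seeded at 600 cells/well in Opti-MEM with 2% FBS, pin-dosed and incubated 48 h at 37°C. Acumen cytometry (488 nm) gave the GFP/RFP total-intensity ratio.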
IMPase cell inh = IMPase inhibition in cells. CHO-M1 cells, IP1 accumulation, HTRF TR-FRET ratio. 120,000 tested, under 10 active. inhibition (IP1 accumulation), % at 46.1 µM; active = well fitted curve in the direction sought with a large enough effect in the signal ratio, not every such curve was filed as active; inconclusive = small, poorly fitted or top-dose-only effect, or a change in a side signal; inactive = no such curve, though single readings can be large or run the other way; the % refers to the signal ratio;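 note: cells stimulated with carbachol in lithium chloride buffer; plate controls were DMSO basal wells for no effect and reference inhibitor wells for full effect; higher means more IMPase inhibition seen as more IP1 and lower FRET ratio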
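The IP-One HTRF competitive assay in carbachol-stimulated CHO-M1 cells quantifies cellular IP1. Compounds spanned up to 46 uM final, and activity is expressed as AC50 from concentration-response fits of the ratio and donor data.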
HPGD inh = HPGD (human) dehydrogenase inhibition. 4.3% of 150,000 active. purified HPGD, NADH fluorescence kinetic, PGE2 substrate. AID 894. Potency, µM, for inactives: at the top dose activity change, negative = inhibition, usual class: inhibitors. P15428; note: potency is the fitted concentration of half-maximal effect
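NADH formation kinetics: reaction with 30 uM PGE2 and 1 mM NAD+ (final), 20 nM enzyme, Tris-HCl pH 8 with Tween 20, after 15 min compound preincubation at room temperature. Fluorescence change, last versus first of five reads.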
KinaseGlo FLuc = blocks Kinase-Glo luciferase, a counter-screen artifact | Kinase-Glo luciferase, ATP luminescence, 8 min | Potency, µM (titrated, usually from 38.3 µM), without a hit: top-dose activity change, negative = inhibition, actives largely listed as inhibitors | 0.28% of 200,000 active | AID 1379; active = well fitted inhibition curve with a large enough effect; inconclusive = small, poorly fitted or top-dose-only effect; note: potency is the fitted concentration of half-maximal effect; nearly all actives have a fitted effect of over 60% in size
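Compounds were added to a substrate mix at pH 7.2 (50 mM imidazole, 10 uM ATP, within the enzyme's linear range), followed by Kinase-Glo detection reagent; luminescence was measured after 8 minutes at ambient temperature.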
PNC inhibitor = inhibitors of perinucleolar compartment assembly; activity change (PNC), negative = inhibition, % at 10 µM; PC3M PTB-GFP, PNC prevalence imaging, 16 h; active compounds read low; 3.1% of 140,000 active; AID 2417;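 active = readout at or below -70, meaning at least 70% loss of cells showing the perinucleolar compartment, a nuclear body marking cancer cells; inconclusive = readout between -30 and a set limit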;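 note: plate controls were DMSO wells for no effect and camptothecin positive control wells for full effect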
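Read-out is percentage of cells bearing a perinucleolar compartment, from automated 20x imaging of fixed, Hoechst-stained PC3M PTB-GFP cells. Cells were seeded 4 h, then exposed 16 h to compound (23 nl of library stock) in duplicate plates.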
ALDH1A1 inh = blocks purified human ALDH1A1 activity; Potency, µM (doses to about 75.3 µM), for inactives: top-dose activity, negative = inhibition, actives largely listed as inhibitors; AID 1030; P00352; 7.3% of 220,000 active; Purified ALDH1A1, NADH fluorescence, propionaldehyde substrate;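 note: potency is the fitted concentration of half-maximal effect; plate controls were no enzyme wells and a reference inhibitor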
Target sequence (P00352 whole entry, looked up): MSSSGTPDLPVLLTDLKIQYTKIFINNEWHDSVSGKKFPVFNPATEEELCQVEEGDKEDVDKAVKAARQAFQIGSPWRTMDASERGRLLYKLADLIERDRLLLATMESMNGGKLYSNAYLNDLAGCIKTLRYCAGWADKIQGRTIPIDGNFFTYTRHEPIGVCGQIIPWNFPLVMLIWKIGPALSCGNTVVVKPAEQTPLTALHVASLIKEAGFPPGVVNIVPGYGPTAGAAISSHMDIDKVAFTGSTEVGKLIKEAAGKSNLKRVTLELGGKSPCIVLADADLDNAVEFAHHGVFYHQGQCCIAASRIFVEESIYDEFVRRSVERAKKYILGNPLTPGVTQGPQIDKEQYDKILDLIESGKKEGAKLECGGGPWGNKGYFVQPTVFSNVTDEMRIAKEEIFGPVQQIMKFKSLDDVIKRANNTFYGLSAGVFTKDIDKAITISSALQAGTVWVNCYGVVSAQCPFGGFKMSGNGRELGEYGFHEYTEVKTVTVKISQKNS
Active calls of the source: *; ? = inconclusive; / = no result shown; [ ] = remark or other dose. The list is not random: actives were taken first. Their share in the collection is about 10%. Unless noted, calls come from the whole dose curve; as a rule, active = well fitted inhibition curve with a large enough effect (not every such curve was filed as active); inconclusive = small, poorly fitted or top-dose-only effect, or another doubt; inactive = no such curve, though single readings can be large or run the other way. Unless noted, % is set by controls: 0 for no effect and ±100 for the full control effect.

SMILES	LMNA splice mod	IMPase cell inh	HPGD inh	KinaseGlo FLuc	PNC inhibitor	ALDH1A1 inh
O=C(NCc1ccccc1)c1ccc2c(=O)n(CC3CCCO3)c(=S)[nH]c2c1 (centres undefined)	19%	-2	-5%	-1%	21	2.8µM*
COc1ccccc1CNc1ncncc1-c1ccccc1Cl	?	/	/	/	/	4%
COc1cccc([C@@H]2Oc3ccc(Br)cc3C(=O)[C@H]2OC(=O)NS(=O)(=O)c2ccc(F)cc2)c1	/	/	-9%	2%	/	?
Cc1ccc2occ(C3N[C@H](C(=O)O)CS3)c(=O)c2c1 (some centres undefined)	2%	-1	-9%	-1%	-22	1.4µM*
O=C(c1ccccc1)C(Sc1ncn[nH]1)c1ccccc1 (centres undefined)	-7%	-1	40µM*	-2%	2	?
COc1cc2c(=O)n(Cc3ccccc3)c(=O)n(CC(=O)NCC3CCCO3)c2cc1OC (centres undefined)	-1%	5	?	1%	?	?
CCOCc1nnc(NC(=O)c2cc(OC)cc(OC)c2)s1	-3%[46 µM]	/	/	5%	/	-8%
O=C(NCCSCc1c(F)cccc1Cl)c1ccco1	-3%	1	5µM*	1%	-15	16µM*
COc1ccc(NS(=O)(=O)c2cccc(-c3nnc(-c4ccccc4)o3)c2)cc1	?	14	-25%	-5%	-12	?
COc1cc([C@H](O)C(=O)O)ccc1O	/	5	/	/	/	/
Cc1ccc(O)c(CNc2cccc3cccnc23)c1	1%[46 µM]	/	/	-1%	/	-6%
O=C(CCN1C(=O)C2C3C=CC(C3)C2C1=O)Nc1ccccn1 (centres undefined)	5%	-6	-11%	1%	-10	?
CCOC(=O)c1ccc(Nc2ncnc3nc[nH]c23)cc1	0%	-17	?	-7%	-20	-14%
O=C(Nc1ccc(N2CCOCC2)c(C(=O)O)c1)c1ccc(Br)cc1	-9%[46 µM]	/	/	/	/	/
C[C@H](CCC(=O)NCC(=O)O)C1CC[C@H]2C3CC[C@@H]4C[C@H](O)CC[C@]4(C)C3C[C@H](O)[C@]12C (some centres undefined)	/	/	/	/	/	4%
O=C1CCCC(O)=C1C(C#Cc1ccccc1)C1=C(O)CCCC1=O	?	-4	4µM*	0%	?	6.3µM*
COCCn1cnnc1SCC(=O)Nc1cccc(S(=O)(=O)N(C)c2ccccc2)c1	/	/	/	2%	/	5.6µM*
O=C1C2C3C=CC(C3=C(c3ccccc3)c3ccccc3)C2C(=O)N1Cc1ccccc1 (centres undefined)	?	11	40µM*	7%	-16	1.1µM*
O=C(/C=C/c1ccccc1)c1ccccn1	?	8	-13%	14µM*	110	-3%
CCOC(=O)C1Oc2ccccc2C(c2ccccc2)=C1C(C)=O (centres undefined)	/	/	-15%	0%[39.9 µM]	/	?
Cc1ccc(NC(=O)N2CCC(n3c(C)nc4cccnc43)CC2)c(Cl)c1	5%[46 µM]	/	/	/	/	/
Cc1cc[n+](-c2[nH]c(=O)sc2/C=N/N=C(\[O-])c2ccccc2)cc1C	3%[46 µM]	/	/	-4%	/	22µM*
O=C(NCc1cccnc1)C(=O)Nc1nc2ccccc2s1	/	/	/	0%	/	1%
COc1ccc(OCCn2cc(C(=O)c3ccco3)c3ccccc32)cc1	/	6	/	/	/	/
COc1ccc(NC(=O)Nc2ccccc2C(N)=O)cc1	/	/	/	8.9µM*	/	0%
SMILES	LMNA splice mod	IMPase cell inh	HPGD inh	KinaseGlo FLuc	PNC inhibitor	ALDH1A1 inh
CC(C)Cn1c(N)c(C(=O)COC(=O)c2c(F)cccc2F)c(=O)n(C)c1=O	?	/	/	5%	/	11µM*
COC(=O)c1c(-c2cccc(OC)c2)csc1N	?	2	-19%	2%	30	25µM*
CCN(CC)C(=O)CSc1nnc2[nH]c(=O)cc(C)n12	19%[46 µM]	/	/	/	/	/
COc1ccc(NC(=S)Nc2cccc([N+](=O)[O-])c2)cc1	-5%	0	-7%	1%	-9	-3%
CC(OC(=O)c1oc2ccccc2c1COc1ccccc1)C(N)=O (centres undefined)	15%[46 µM]	/	/	1%	/	2.2µM*
Cc1cc(C)c(NC(=O)c2cc(S(=O)(=O)N3CCC4(CC3)OCCO4)ccc2F)c(C)c1	-17%[46 µM]	/	/	/	/	/
O=C(CSc1n[nH]c(-c2ccccc2)n1)Nc1ncccn1	8%[46 µM]	/	/	-1%	/	1%
CC1CCCCC1NC(=O)c1cncc(Br)c1 (centres undefined)	-5%	6	-2%	-4%	-81*	-6%
O=C(NCCC1=CCCCC1)c1ccc2c(c1)N(Cc1cccc(Cl)c1)C(=O)c1ccccc1S2=O (centres undefined)	-8%[46 µM]	/	/	/	/	/
O=C(Nc1ccc(S(=O)(=O)NCCc2ccccc2)cc1)c1ccco1	?	18	-24%	0%	-15	?
CC1=C(C(=O)Nc2cccc(C(F)(F)F)c2)C(c2ccccn2)n2ncnc2N1 (centres undefined)	-3%[46 µM]	/	/	/	/	/
CCCOc1ccc(Br)cc1/C=N/O	13%	7	10µM*	1%	-17	-2%
CCOC(=O)c1[nH]c(C)c(C(=O)c2cc(F)ccc2F)c1C	?	14	?	-1%	-95*	-9%
COc1ccc(C2=C(Nc3ccc(F)cc3)c3ccccc3C2=O)cc1	?	3	25µM*	-3%	-13	?
CC(=O)N=C(N)Sc1nc2ccccc2[nH]1	-7%	-9	-17%	-11%	-100*	-3%
CCN1CCCc2cc(CN(CCN3CCOCC3)C(=S)Nc3ccc(OC)c(Cl)c3)ccc21	/	/	/	3%	/	18µM*
Cc1ccc(CN2C(=O)C(C)Oc3ccccc32)cc1 (centres undefined)	5%[46 µM]	/	/	0%	/	7%
CCOc1cc(C)c(Cl)cc1S(=O)(=O)n1cnc2ccccc21	-9%	8	-1%	3%	-107*	-2%
CCOC(=O)c1ccc(NS(=O)(=O)CC)cc1	-12%	14	14µM*	3%	5	5%
O=C(OCc1cc(=O)n2nc(C3CCCCC3)sc2n1)c1ccc(F)cc1	4%[46 µM]	/	/	/	/	/

Screens as filed in PubChem BioAssay.
